The record followed here is the supplement of paper PMC9925115.

Where a name gives a salt, the structure may show the parent alone. ± gives the uncertainty stated by the source.

For the test, the system named is FLX1. Nature of the test: cell viability z-score within plate (CellTiter-Glo), mean of 3 biological replicates; higher = higher viability relative to plate (less growth inhibition). As to conditions: 2 µM; time (hr): 120. On the procedure:
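FLX1 fibrolamellar carcinoma cells (DNAJB1-PRKACA fusion), 600 cells/well in 384-well plates, treated with a Selleck kinase inhibitor library (L1200) at 2 uM for 5 days (120 hr); viability by CellTiter-Glo. A z-score was computed within each plate and averaged over three biological replicates.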
(In general: ATP-based viability assays read luminescence as a measure of living cells.)
Turning to `CC[C@H](Nc1ncnc2[nH]cnc12)c1nc2cccc(F)c2c(=O)n1-c1ccccc1` [Idelalisib (CAL-101, GS-1101)], the “cell viability z-score within plate” value stood at 0.166 ± 0.22. Next, `CN(C)Cc1cccc(N=C(c2ccccc2)c2c(O)[nH]c3cc(C(=O)N(C)C)ccc23)c1`: 0.69 ± 0.34; `Oc1ccc(-c2nc(-c3ccc(F)cc3)c(-c3ccncc3)[nH]2)cc1`: -1.48 ± 1.1. For `Nc1nc(N)c(N=O)c(OCC2CCCCC2)n1`, the “cell viability z-score within plate” value turned out to be 0.662 ± 0.19.

For the compound `Cc1c(NC(=O)OC[C@@H]2COCCN2)cn2ncnc(Nc3ccc4c(cnn4Cc4cccc(F)c4)c3)c12`, the “cell viability z-score within plate” value is -2.76 ± 1.1. Take `Cc1cc(N2CCOCC2)cc2[nH]c(-c3c(NC[C@@H](O)c4cccc(Cl)c4)cc[nH]c3=O)nc12`: the “cell viability z-score within plate” value is -0.387 ± 0.41.

As for `CN(C)CCOc1ccc(-c2nc(-c3ccncc3)c(-c3ccc4c(c3)CC/C4=N\O)[nH]2)cc1`, the “cell viability z-score within plate” value amounted to 0.259 ± 0.2. For the compound `NC(=O)c1ccc(N(C(N)=O)c2c(F)cccc2F)nc1-c1ccc(F)cc1F`, the “cell viability z-score within plate” value was -1.05 ± 0.15. Consider `COc1ccc(F)c(F)c1C(=O)c1cnc(NC2CCN(S(C)(=O)=O)CC2)nc1N`, for which the “cell viability z-score within plate” value was determined as 0.272 ± 0.44. Next, `Cc1ccc(S(=O)(=O)/C=C/C#N)cc1`: 0.177 ± 0.63. Next, `N=C(N)NC(=N)NCCc1ccccc1` [Phenformin HCl]: 1.08 ± 0.3; `O=C1Nc2ccc(I)cc2/C1=C/c1cc(Br)c(O)c(Br)c1`: 1.53 ± 0.35; `Cc1ccccc1CN1C2=NCCN2C(=O)C2=C1CCN(Cc1ccccc1)C2` [TIC10 Analogue]: 0.481 ± 0.4. Next, `COc1ccccc1-c1cc(Nc2cccc(CS(N)(=O)=O)c2)ncn1`: 0.545 ± 1.1; `COc1cc2nccc(Oc3ccc(NC(=O)C4(C(=O)Nc5ccc(F)cc5)CC4)cc3)c2cc1OC`: 0.561 ± 0.36.

As to `O=C(NCc1cccc(O)c1)Nc1nc(-c2ccncc2)cs1`, the “cell viability z-score within plate” value was 0.289 ± 0.42. Next, `Cc1cc(Nc2cc(N3CCN(C)CC3)nc(Sc3ccc(NC(=O)C4CC4)cc3)n2)n[nH]1` [Tozasertib (VX-680, MK-0457)]: 0.324 ± 0.42. The figure for `Cc1ccc(F)c(NC(=O)Nc2ccc(-c3cccc4[nH]nc(N)c34)cc2)c1` [Linifanib (ABT-869)] is 0.077 ± 0.57; for `Cc1cnc(NC(=O)Nc2cc(Br)c(C)cc2OC[C@@H]2CNCCO2)cn1` it is 0.709 ± 0.31. With `COc1ccc(-c2cc3c(C)nc(N)nc3n([C@H]3CC[C@H](OCCO)CC3)c2=O)cn1`, the “cell viability z-score within plate” value was -0.872 ± 0.053.

On to `C=CC(=O)Nc1ccc2ncnc(Nc3ccc(OCc4cccc(F)c4)c(Cl)c3)c2c1`, for which the “cell viability z-score within plate” value amounted to 0.819 ± 0.26. The figure for `O=c1c(O)c(-c2ccc(O)c(O)c2)oc2cc(O)cc(O)c12` [Quercetin] is 1.1 ± 0.51.

As to `Cc1cc(NC(=O)c2cccc(NC(=O)/C=C/CN(C)C)c2)ccc1Nc1nccc(-c2cccnc2)n1`, the “cell viability z-score within plate” value came out at 0.657 ± 0.22. Regarding `CCCS(=O)(=O)Nc1ccc(F)c(C(=O)c2c[nH]c3ncc(Cl)cc23)c1F`, the “cell viability z-score within plate” value was found to be 0.17 ± 0.093. With `CC1(C)CNc2cc(NC(=O)c3cccnc3NCc3ccncc3)ccc21` [Motesanib Diphosphate (AMG-706)], the “cell viability z-score within plate” value was 0.0691 ± 0.21.

`CO[C@H]1C[C@@H]2CC[C@@H](C)[C@@](O)(O2)C(=O)C(=O)N2CCCC[C@H]2C(=O)O[C@H]([C@H](C)C[C@@H]2CC[C@@H](OC(=O)C(C)(CO)CO)[C@H](OC)C2)CC(=O)[C@H](C)/C=C(\C)[C@@H](O)[C@@H](OC)C(=O)[C@H](C)C[C@H](C)/C=C/C=C/C=C/1C`: the “cell viability z-score within plate” value is -0.0698 ± 1.1. In the case of `Nc1ccc(C(=O)Nc2cccc(-c3nc(N4CCOCC4)c4oc5ncccc5c4n3)c2)cn1`, the “cell viability z-score within plate” value was found to be 0.775 ± 0.24. The figure for `O=C(NCCCNc1nc(Nc2cccc(NC(=O)N3CCCC3)c2)ncc1I)c1cccs1` is -0.658 ± 0.97. Take `CCN(CC)CCNC(=O)c1c(C)[nH]c(/C=C2\C(=O)Nc3ccc(F)cc32)c1C` [Sunitinib Malate]: the “cell viability z-score within plate” value is -0.049 ± 0.26. Next, `Cn1cc(/C=C2\C(=O)Nc3cccnc32)c2ccccc21`: 0.84 ± 0.29; `O=c1ncn2nc(Sc3ccc(F)cc3F)ccc2c1-c1c(Cl)cccc1Cl`: -3.62 ± 2.1; `C[C@H](NC(=O)/C(C#N)=C/c1cccc(Br)n1)c1ccccc1`: 0.427 ± 0.59. The figure for `CCc1nc(-c2cccc(C)c2)c(-c2ccnc(NC(=O)c3ccccc3)c2)s1` is 0.996 ± 0.36; for `C=CC(=O)Nc1cc(Nc2nccc(-c3cn(C)c4ccccc34)n2)c(OC)cc1N(C)CCN(C)C` [Osimertinib (AZD9291)] it is -0.225 ± 0.34.

On to `C#Cc1cccc(Nc2ncnc3cc(OC)c(OCCCCCCC(=O)NO)cc23)c1`, for which the “cell viability z-score within plate” value is -0.217 ± 0.35. The figure for `CN1CCN(c2cccc(Nc3nc4c(-c5ccc(S(C)(=O)=O)cc5)cccn4n3)c2)CC1` is 1.01 ± 0.27. The figure for `O=S(=O)(c1cccc2cnccc12)N1CCCNCC1` [Fasudil (HA-1077) HCl] is 0.511 ± 0.42; for `CN1CCN(C2CCN(C(=O)Nc3cc(Oc4ccc(NC(=O)C5(C(=O)Nc6ccc(F)cc6)CC5)c(F)c4)ccn3)CC2)CC1` [Golvatinib (E7050)] it is 0.521 ± 0.14. Turning to `CC1=C(C(=O)Nc2cc3cn[nH]c3cc2F)C(c2ccc(C(F)(F)F)cc2)CC(=O)N1` (stereo not given), the “cell viability z-score within plate” value is 1.02 ± 0.74.

In the case of `CC(C)(C)c1cc(/C=C(\C#N)C(N)=S)cc(C(C)(C)C)c1O` [Tyrphostin AG 879], the “cell viability z-score within plate” value came to 0.585 ± 0.3.
